Among the data in PubChem BioAssay (NCI) are growth values, retold here.

Among the test systems are HCT-15 colon; HT29 colon; SNB-75 CNS; SNB-19 CNS; U251 CNS; PC-3 prostate; SK-MEL-5 melanoma; UACC-62 melanoma; LOX IMVI melanoma; SK-MEL-28 melanoma; SK-MEL-2 melanoma; EKVX NSCLC; SN12C renal; UO-31 renal; TK-10 renal; ACHN renal; CAKI-1 renal; A498 renal; CCRF-CEM leukemia; MOLT-4 leukemia.
What all share (experiment): NCI-60 one-dose screen, 48 h (100 = growth as untreated, 0 = no growth, -100 = all killed)
Settings in all cases: 10 µM unless noted

The panel holds about 83,000 compounds, 20% with a hit somewhere; the sample as a whole holds those more often.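 Values shown are percent growth following 48 h exposure of cells in 96-well plates to a single concentration of compound; below 10 was considered active.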 Unmarked numbers belong to inactive results. The source made the active and inactive calls.

Take `CN(C)CCCC1(c2ccc(F)cc2)OCc2cc(-c3cccc4[nH]ccc34)ccc21` (stereo not given): the growth in the assay with HCT-15 colon was 7.57% (active); in the assay on HT29 colon, -31.3% (active); with SNB-75 CNS it was 11.4%; with SNB-19 CNS it was 51.9%; with U251 CNS, -24.1% (active); in the assay on PC-3 prostate, 28.6%. Besides, the growth in the assay on SK-MEL-5 melanoma is -84.1% (active); in the assay on UACC-62 melanoma it was 37.5%; with LOX IMVI melanoma it was -92.1% (active); with SK-MEL-28 melanoma it was -86% (active); with SK-MEL-2 melanoma it was 74.5%; in the assay on EKVX NSCLC it was 44.8%. In addition, the growth in the assay with SN12C renal is 48.3%; in the assay with UO-31 renal it was -9.8% (active); with TK-10 renal, 58.5%; with ACHN renal, 9.24% (active); in the assay on CAKI-1 renal it was 6.71% (active); in the assay with A498 renal, 72%. The growth is 16% in the assay on CCRF-CEM leukemia and -8.64% (active) in the assay on MOLT-4 leukemia.
For `CN(C)c1ccc(/C=C/C(=O)c2ccc(-n3cc(CN4CCN(c5cc6c(cc5F)c(=O)c(C(=O)O)cn6C5CC5)CC4)nn3)cc2)cc1`, the growth in the assay on HCT-15 colon was 63.4%; with HT29 colon, 28%; in the assay with SNB-75 CNS, 68.1%; with SNB-19 CNS, 31.6%; with U251 CNS, 16.5%; in the assay on PC-3 prostate, 57.4%. The growth with SK-MEL-5 melanoma was 79%; in the assay on UACC-62 melanoma it was 55.8%; in the assay with LOX IMVI melanoma, 20.3%; in the assay with SK-MEL-28 melanoma it was 68%; with SK-MEL-2 melanoma it was 89%; in the assay on EKVX NSCLC, 87.6%. For the same compound, the growth is 8.77% (active) with SN12C renal; 62.8% with UO-31 renal; 85.1% in the assay with TK-10 renal; 88.5% in the assay with ACHN renal; 36.9% with CAKI-1 renal; 61.1% in the assay with A498 renal. The growth in the assay with CCRF-CEM leukemia was 20%; in the assay with MOLT-4 leukemia, 31.8%.
Take `Fc1ccc2[nH]cc(-c3nonc3-c3c[nH]c4ccc(Br)cc34)c2c1`: the growth in the assay on HCT-15 colon is 9.29% (active); in the assay on HT29 colon it was -51.8% (active); with SNB-75 CNS, 33.7%; in the assay with SNB-19 CNS, 35.8%; in the assay on U251 CNS, 13.6%; in the assay on PC-3 prostate, 26.7%. Also, the growth in the assay with SK-MEL-5 melanoma is 49.8%; with UACC-62 melanoma, 28%; in the assay on LOX IMVI melanoma, -53.9% (active); with SK-MEL-28 melanoma, 61.8%; in the assay on SK-MEL-2 melanoma it was 27%; with EKVX NSCLC, 19.3%. The growth with SN12C renal was 47.3%; in the assay on UO-31 renal, 17.3%; in the assay on TK-10 renal it was 41.5%; in the assay with ACHN renal, 23.3%; in the assay on CAKI-1 renal, 12.4%; with A498 renal it was 24.9%. Also, the growth in the assay with CCRF-CEM leukemia is 26%; in the assay on MOLT-4 leukemia, 16.7%.
Turning to `Cc1cnc(C(=O)NNc2nc3sc4c(c3c(=O)n2C)C(C)CCC4)cn1` (stereo not given), the growth in the assay with HCT-15 colon is 15.9%; in the assay on HT29 colon, -2.88% (active); in the assay with SNB-75 CNS, 1.63% (active); in the assay on SNB-19 CNS it was -14.8% (active); with U251 CNS it was -33.3% (active); in the assay with PC-3 prostate, 8.78% (active). Further, the growth was -53.8% (active) in the assay with SK-MEL-5 melanoma; -20.8% (active) with UACC-62 melanoma; -17.5% (active) in the assay on LOX IMVI melanoma; 8.43% (active) in the assay with SK-MEL-28 melanoma; -6.07% (active) with SK-MEL-2 melanoma; 6.08% (active) in the assay with EKVX NSCLC. Further, the growth was 9.01% (active) in the assay on SN12C renal; -0.356% (active) in the assay with UO-31 renal; 27.2% in the assay on TK-10 renal; 9.47% (active) in the assay with ACHN renal; 2.74% (active) in the assay with CAKI-1 renal; 21.1% in the assay with A498 renal. The growth in the assay with CCRF-CEM leukemia was 2.41% (active); in the assay on MOLT-4 leukemia, 3.79% (active).
Turning to `CC(=O)[C@@H]1CCC=C2CC[C@]3(C)[C@@H](CC[C@@H]4[C@@]5(C)CCCNC(C)(C)[C@@H]5CC[C@]43C)[C@H]21`, the growth is -89% (active) in the assay on HCT-15 colon; -83.7% (active) in the assay with HT29 colon; 23.5% in the assay with SNB-75 CNS; -77.2% (active) in the assay with SNB-19 CNS; -98.8% (active) with U251 CNS; -21.4% (active) in the assay with PC-3 prostate. Besides, the growth in the assay on SK-MEL-5 melanoma was 64.2%; with UACC-62 melanoma it was -79% (active); in the assay on LOX IMVI melanoma it was -99.5% (active); in the assay with SK-MEL-28 melanoma, -42.3% (active); in the assay on SK-MEL-2 melanoma it was -52.3% (active); with EKVX NSCLC, -47.8% (active). For the same compound, the growth in the assay on SN12C renal is -87.9% (active); with UO-31 renal it was 18.4%; in the assay on TK-10 renal, -46.6% (active); in the assay on ACHN renal it was -82.4% (active); in the assay on CAKI-1 renal, -92.5% (active); in the assay on A498 renal it was 69.8%. In addition, the results for the growth in the assay with CCRF-CEM leukemia and with MOLT-4 leukemia were -23.4% (active) and -46.4% (active), respectively.
In the case of `O=C(CSc1nc2sc3c(c2c(=O)n1-c1ccccc1)CCCCC3)N/N=C/c1ccc(F)cc1`, the growth with HCT-15 colon was 48.6%; in the assay on HT29 colon, 26.2%; in the assay with SNB-75 CNS, -65.4% (active); in the assay on SNB-19 CNS it was 47.4%; in the assay with U251 CNS, 6.96% (active); in the assay with PC-3 prostate, 45.8%. For the same compound, the growth with SK-MEL-5 melanoma is 50.7%; in the assay on UACC-62 melanoma it was 83.5%; with LOX IMVI melanoma, 37.1%; with SK-MEL-28 melanoma it was 48.9%; in the assay with SK-MEL-2 melanoma it was 91.9%; in the assay on EKVX NSCLC, 80%. Besides, the growth with SN12C renal was 16.3%; in the assay with UO-31 renal, 88.2%; with TK-10 renal, 69.1%; with ACHN renal it was 26.8%; in the assay on CAKI-1 renal, -13.7% (active); in the assay on A498 renal, 89.7%. Moreover, the results for the growth in the assay on CCRF-CEM leukemia and in the assay with MOLT-4 leukemia were 46% and 67.1%, respectively.
Regarding `C[C@]12CC[C@@H]3c4ccc(O)c([N+](=O)[O-])c4CC[C@H]3[C@@H]1CCC2=O`, the growth was 94.4% with HCT-15 colon; 95.5% with HT29 colon; 58.1% in the assay on SNB-75 CNS; 107% in the assay with SNB-19 CNS; 93.2% with U251 CNS; 97% with PC-3 prostate. In addition, the growth with SK-MEL-5 melanoma is 82.3%; with UACC-62 melanoma, 87.3%; with LOX IMVI melanoma it was 90.7%; in the assay with SK-MEL-28 melanoma, 115%; in the assay on SK-MEL-2 melanoma it was 107%; in the assay with EKVX NSCLC it was 58.5%. Besides, the growth in the assay with SN12C renal was 101%; with UO-31 renal, 81.5%; in the assay with TK-10 renal it was 89%; in the assay with ACHN renal, 94.1%; with CAKI-1 renal, 72.7%; in the assay on A498 renal it was 141%. For the same compound, the growth in the assay with CCRF-CEM leukemia is 110%; with MOLT-4 leukemia it was 80.4%.
